# Source: the supplement of paper PMC12340641
# In all, about 1,000 compounds were measured (“relative growth in counter assay (no AraC = 100%, AraC + DMSO = 0%)”: median about -1.1, highest 2% from about 20 on). Many of the other results were omitted from the sample, so the highest values are more common in it than they were.
# Tested on: HEK293FT dCK*-only
# Test: relative growth in counter assay (no AraC = 100%, AraC + DMSO = 0%); higher = more growth rescue independent of IKZF1
# Conditions: compound concentration: 5 uM; AraC concentration: 0.3 uM; overnight pretreatment + 4 days AraC
# Experimental: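 Growth recovery screen of the molecular-glue-like (Specs) library. HEK293FT cells expressing a dCK*-IKZF1 fusion (primary) or dCK* alone (counter) were pretreated overnight with compound at 5 uM, then given 0.3 uM AraC for 4 days. Hoechst nuclei were counted by imaging. Primary: normalised to pomalidomide (100%) and DMSO (0%), mean of 2 replicates. Counter: normalised to no-AraC (100%) and AraC+DMSO (0%), single replicate.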
row,Structure (SMILES),relative growth in counter assay
1,Cc1ccnc(NS(=O)(=O)c2ccc(NC(=O)C3c4ccccc4Oc4ccccc43)cc2)n1,-3.45%
2,Cc1cnc(Nc2cccc(C3CN(C(=O)CCOc4cccc(F)c4)CCO3)n2)s1 (centres undefined),19.7%
3,Cc1cnc(Nc2cccc(C3CN(C(=O)C4CCCC4)CCO3)n2)s1 (centres undefined),-17%
4,Cc1nc(Nc2cccc(C3CN(C(=O)c4cn5cccc(C)c5n4)CCO3)n2)sc1C (centres undefined),2.16%
5,Cc1cc(NS(=O)(=O)c2ccc(NC(=O)COc3ccc(C(C)C)cc3)cc2)nc(C)n1,-0.57%
6,O=C(Nc1ccc(S(=O)(=O)Nc2ccccn2)cc1)c1cc2ccccc2o1,-2.82%
7,COc1cc(NS(=O)(=O)c2ccc(Nc3nc(-c4c(C)nc5ncccn45)cs3)cc2)nc(OC)n1,2.39%
8,COc1cccc(CCC(=O)N2CCOC(c3cccc(Nc4ncc(C)s4)n3)C2)c1 (centres undefined),6.36%
9,Cc1ccccc1N1C(=O)c2ccc(Oc3ccc(N)cc3)cc2C1=O,12.7%
10,COc1ccc(NC(=O)CN2CCC(c3cccc(Nc4nc(C)cs4)n3)CC2)cc1,13.8%
11,Cc1cc(C)nc(SCC(=O)Nc2ccc(S(=O)(=O)Nc3ncccn3)cc2)n1,19.9%
12,Cc1cnc(Nc2cccc(C3CN(C(=O)C(C)(C)C)CCO3)n2)s1 (centres undefined),-10.3%
13,Cc1nc(Nc2cccc(C3CCN(CC(=O)N4CCC(C)CC4)CC3)n2)sc1C,26.6%
14,Cc1cnc(Nc2cccc(C3CN(C(=O)CCC4CCCCC4)CCO3)n2)s1 (centres undefined),-1.73%
15,Cc1cc(C)c2[nH]c3nc(SCC(=O)Nc4cccc(Cl)c4C)nnc3c2c1,-20.1%
16,O=C(C1CCCCC1)N1CCC(c2cccc(Nc3nccs3)n2)CC1,-10.8%
17,Cc1cc(C)nc(NS(=O)(=O)c2ccc(NC(=O)C(C)Oc3ccccc3F)cc2)n1 (centres undefined),5.27%
18,Cc1cc(NS(=O)(=O)c2ccc(NC(=O)c3ccccc3)cc2)nc(C)n1,0.4%
19,Cc1nc(Nc2cccc(C3CCN(C(=O)c4n[nH]c5c4CCCC5)CC3)n2)sc1C,14%
20,O=C(CO)N1CCC(c2cccc(Nc3ncc(-c4ccccc4)s3)n2)CC1,-21.4%
21,Cc1ccc(Oc2ccc3c(c2)C(=O)N(c2ccc(C(N)=O)cc2)C3=O)cc1C,3.9%
22,Cc1csc(Nc2cccc(C3CN(C(=O)CCC4CCCC4)CCO3)n2)n1 (centres undefined),32.3%
23,O=C(/C=C/c1ccccc1)N1CCCC(c2csc(Nc3ccccn3)n2)C1 (centres undefined),34.8%
24,COCC(C)NC(=O)CN1CCC(c2cccc(Nc3ncc(C)s3)n2)CC1 (centres undefined),-1.08%
25,COc1cccc(C(=O)Nc2ccc(S(=O)(=O)Nc3cc(C)nc(C)n3)cc2)c1,0.7%
26,CCCc1cnc(Nc2cccc(C3CCN(C(=O)C4CCCCN4CC(=O)O)CC3)n2)s1 (centres undefined),-19.3%

row,Structure (SMILES),relative growth in counter assay
1,Cc1csc(Nc2cccc(C3CCCN3CC(N)=O)n2)n1 (centres undefined),16.8%
2,Cc1cc(C)c2[nH]c3nc(SCC(=O)Nc4ccc(Cl)cc4)nnc3c2c1,-17.9%
3,Cc1csc(Nc2cccc(C3CN(C(=O)CCCc4ccc(F)cc4)CCO3)n2)n1 (centres undefined),36.2%
4,COCC(=O)N1CCCC1c1cccc(Nc2ncc(C)s2)n1 (centres undefined),0.29%
5,Cc1ccnc(NS(=O)(=O)c2ccc(NC(=O)c3ccco3)cc2)n1,3.62%
6,Cc1cc(C)nc(NS(=O)(=O)c2ccc(NC(=O)CCl)cc2)n1,23.6%
7,CCC(Oc1ccccc1)C(=O)Nc1ccc(S(=O)(=O)Nc2nc(C)cc(C)n2)cc1 (centres undefined),-3.58%
8,Cc1cc(NS(=O)(=O)c2ccc(NC(=O)C3COc4ccccc4O3)cc2)nc(C)n1 (centres undefined),-10.4%
9,CCC(C)C(=O)Nc1ccc(S(=O)(=O)Nc2nccc(C)n2)cc1 (centres undefined),-7.22%
10,Cc1cnc(Nc2cccc(C3CCN(C(=O)C4CCC(=O)N4)CC3)n2)s1 (centres undefined),-24.6%
11,CC1CCc2cc(F)ccc2N1C(=O)CSc1nnc2c(n1)[nH]c1ccccc12 (centres undefined),6.61%
12,O=[N+]([O-])c1ccc(S(=O)(=O)Nc2ccccn2)cc1,-0.83%
13,Cn1nccc1/C=C/C(=O)N1CCCC(c2csc(Nc3ccccn3)n2)C1 (centres undefined),29%
14,O=C(C1CCCCC1)N1CCOC(c2cccc(Nc3ncc(Cc4ccc(F)cc4)s3)n2)C1 (centres undefined),-1.26%
15,COc1cccc(OC)c1C(=O)N1CCOC(c2cccc(Nc3nc(C)cs3)n2)C1 (centres undefined),10.3%
16,Cc1cc(C)nc(NS(=O)(=O)c2ccc(NC(=O)CSc3nccn3C)cc2)n1,2.1%
17,CCCC(=O)Nc1ccc(S(=O)(=O)Nc2cc(OC)nc(OC)n2)cc1,-1.4%
18,Cc1csc(Nc2cccc(C3CCCN3C(=O)c3ccc4c(c3)CCCN4C)n2)n1 (centres undefined),13.3%
19,Cc1nc(Nc2cccc(C3CN(CC(=O)N4CCC(C)CC4)CCO3)n2)sc1C (centres undefined),7.05%
20,Cc1cnc(Nc2cccc(CC3CCN(C(=O)C4CCCCC4)CC3)n2)s1,-6.51%
21,Cc1ccc(Cl)cc1NC(=O)CSc1nnc2c(n1)[nH]c1ccc(F)cc12,-2.7%
22,O=C(/C=C/c1ccccc1)N1CCCC1c1csc(Nc2ccccn2)n1 (centres undefined),-3.28%
23,CC(=O)N1CCCC(c2csc(Nc3ccccn3)n2)C1 (centres undefined),0.33%
24,Cc1cc(C)nc(NS(=O)(=O)c2ccc(NS(=O)(=O)/C=C/c3ccccc3)cc2)n1,5.62%
25,Cc1csc(Nc2cccc(C3CN(C(=O)COc4c(C)cccc4C)CCO3)n2)n1 (centres undefined),1.27%
26,CC(=O)Nc1cccc(-c2csc(Nc3cccc(C)n3)n2)c1,5.94%

row,Structure (SMILES),relative growth in counter assay
1,Cc1csc(Nc2cccc(CC3CCN(CC(=O)N(C)C)CC3)n2)n1,7.9%
2,Cc1cccc(Nc2nc(-c3sc(NC(=O)c4ccccc4)nc3C)cs2)n1,60.5%
3,CC(C)c1cnc(Nc2cccc(C3CCN(C(=O)C4CCCCC4)CC3)n2)s1,11%
4,CC(=O)N1CCCC(c2csc(Nc3ccc(C)cn3)n2)C1 (centres undefined),2.06%
5,O=C(C1CCCCC1)N1CCOC(c2cccc(Nc3ncc(Cc4cccc(Cl)c4)s3)n2)C1 (centres undefined),13.1%
6,COc1ccc(C(=O)Nc2ccc(S(=O)(=O)Nc3ccccn3)cc2)cc1OC,2.76%
7,Cc1cnc(Nc2cccc(C3CN(C(=O)COc4cccc(F)c4)CCO3)n2)s1 (centres undefined),-7.34%
8,Cc1cnc(Nc2cccc(C(CO)C3CCN(C(=O)c4cccc(Cl)c4F)CC3)n2)s1 (centres undefined),-1.22%
9,O=C(CS(=O)(=O)c1ccccc1)Nc1ccc(S(=O)(=O)Nc2ncccn2)cc1,8.67%
10,CC(C)(C)CC(=O)Nc1ccc(S(=O)(=O)Nc2ncccn2)cc1,-0.2%
11,COCC(=O)N1CCOC(c2cccc(Nc3nc(C)cs3)n2)C1 (centres undefined),2.47%
12,COC(C)(C)C(=O)N1CCOC(c2cccc(Nc3ncc(C)s3)n2)C1 (centres undefined),-13%
13,O=C1CCC(N2C(=O)c3cc(F)c(N4CCN(CCC5CCNCC5)CC4)cc3C2=O)C(=O)N1 (centres undefined),1.21%
14,CCN1CC(C(=O)N2CCC(c3cccc(Nc4ncc(C)s4)n3)CC2)CC1=O (centres undefined),-1.29%
15,Cc1ccnc(Nc2nc(-c3sc(NC(=O)c4ccccc4)nc3C)cs2)c1,68.2%
16,CCCCc1cnc(Nc2cccc(C3CCN(C(=O)C4(C)CCCN4C(=O)OC(C)(C)C)CC3)n2)s1 (centres undefined),5.27%
17,Cc1ccc(C)c(OCCCC(=O)Nc2ccc(S(=O)(=O)Nc3ncccn3)cc2)c1,-2.63%
18,Cc1cc(C)nc(NS(=O)(=O)c2ccc(NC(=O)CSc3nnnn3-c3ccccc3)cc2)n1,1.47%
19,CCOc1ccccc1OCC(=O)Nc1ccc(S(=O)(=O)Nc2ncccn2)cc1,2.46%
20,Cc1cnc(Nc2cccc(C3CCN(C(=O)C4(NC(=O)C(C)C)CCCCC4)CC3)n2)s1,-24.4%
21,CN(C)CC(=O)N1CCCC1c1cccc(Nc2nccs2)n1 (centres undefined),-0.55%
22,Cc1ccc(Oc2cccc(N3C(=O)c4ccc(Oc5ccc(N)cc5)cc4C3=O)c2)cc1C,-3.99%
23,O=C1CCCC/C1=C/Nc1ccc(S(=O)(=O)Nc2cnc3ccccc3n2)cc1,-1.17%
24,Cc1csc(Nc2cccc(C3CN(C(=O)CCOc4ccccc4C)CCO3)n2)n1 (centres undefined),49.2%
25,Cn1nccc1/C=C/C(=O)N1CCCC(c2cc3ccccc3c(Nc3nccs3)n2)C1 (centres undefined),-13.3%
26,Cc1ccnc(NS(=O)(=O)c2ccc(NC(=O)c3ccc(-c4ccccc4)cc3)cc2)n1,0.76%

row,Structure (SMILES),relative growth in counter assay
1,CCCc1cnc(Nc2cccc(C3CCN(C(=O)C(C)(C)NC(=O)COC)CC3)n2)s1,-2.68%
2,O=C(CC(c1ccccc1)c1ccccc1)Nc1ccc(S(=O)(=O)Nc2ncccn2)cc1,-1.59%
3,Cc1cnc(Nc2cccc(C3CN(C(=O)C4CC4c4ccc(Cl)cc4)CCO3)n2)s1 (centres undefined),28.7%
4,O=C(Nc1ccc(S(=O)(=O)Nc2ccccn2)cc1)c1ccco1,4.23%
5,O=C(CSc1nnc2c(n1)[nH]c1ccc(Cl)cc12)Nc1ccc(Cl)cc1,3.64%
6,COc1ccc(C(=O)Nc2ccc(S(=O)(=O)Nc3ncccn3)cc2)cc1OC,-2.72%
7,COc1cccc(OC)c1C(=O)Nc1ccc(S(=O)(=O)Nc2nccc(C)n2)cc1,-1.58%
8,CC(C)CC(C(=O)Nc1ccc(S(=O)(=O)Nc2ccccn2)cc1)N1C(=O)c2ccccc2C1=O (centres undefined),0.21%
9,O=C1CCC(N2C(=O)c3cccc(N4CCC(C(=O)O)CC4)c3C2=O)C(=O)N1 (centres undefined),3.86%
10,Cc1cnc(Nc2cccc(C3CCN(C(=O)CCc4nc5ccccc5[nH]4)CC3)n2)s1,-4.59%
11,NC(=O)CN1CCC(Cc2cccc(Nc3nccs3)n2)CC1,-23.2%
12,COc1ccc(CCC(=O)N2CCOC(c3cccc(Nc4ncc(C)s4)n3)C2)cc1 (centres undefined),9.66%
13,CC(=O)N1CCC(Cc2cccc(Nc3nc(C)cs3)n2)CC1,24.3%
14,COc1ccc(N2CC(C(=O)Nc3ccc(S(=O)(=O)Nc4nc(C)cc(C)n4)cc3)CC2=O)cc1 (centres undefined),7.32%
15,Cc1csc(Nc2cccc(C3CCCN3C(=O)c3ccc4[nH]c(C(C)C)nc4c3)n2)n1 (centres undefined),30.5%
16,CC(C)c1ccc(OCC(=O)Nc2ccc(S(=O)(=O)Nc3ccccn3)cc2)cc1,4.55%
17,O=C(O)CCOCCOCCOCCOCCNc1ccc2c(c1)C(=O)N(C1CCC(=O)NC1=O)C2=O (centres undefined),9.95%
18,Cc1ccn(CCC(=O)N2CCOC(c3cccc(Nc4ncc(C)s4)n3)C2)n1 (centres undefined),-1.16%
19,Cn1nccc1/C=C/C(=O)N1CCCC1c1csc(Nc2ccccn2)n1 (centres undefined),-0.93%
20,COC1CCCC(C(=O)N2CCOC(c3cccc(Nc4ncc(C)s4)n3)C2)C1 (centres undefined),-9.41%
21,CC(=O)Oc1cccc(N2C(=O)c3ccc(Oc4ccc(N)cc4)cc3C2=O)c1,-2.02%
22,CS(=O)(=O)Nc1ccc(S(=O)(=O)Nc2ncccn2)cc1,3.46%
23,Cc1cnc(Nc2cccc(C3CN(C(=O)C45CC6CC(CC(C6)C4)C5)CCO3)n2)s1 (centres undefined),-1.75%
24,CC(Oc1ccccc1)C(=O)Nc1ccc(S(=O)(=O)Nc2ncccn2)cc1 (centres undefined),0.06%
25,CCCCc1cnc(Nc2cccc(C3CCN(C(=O)C(C)(C)NC(=O)COC)CC3)n2)s1,-10.6%
26,Cc1cc(C)nc(NS(=O)(=O)c2ccc(NC(=O)C(C)C)cc2)n1,2.66%
